Assay results from the supplement of paper PMC13380429.

Tested on: Vero E6 infected with SARS-CoV-2
Assay: inhibition of SARS-CoV-2 cytopathic effect; higher = more antiviral protection, active = above 15
Settings: 48 h

Measured: inhibition of SARS-CoV-2 cytopathic effect

NC(=O)CN1C=CCC(C(N)=O)=C1 [caricotamide]
inactive: 1 nM 0.48% | 8.33 nM 2.71% | 100 nM 1.14% | 833.33 nM -1.91% | 10000 nM 0.44%

Oc1cc2c(cc1O)[C@H]1c3ccccc3CN[C@@H]1CC2 (racemic) [dihydrexidine]
inactive: 1 nM -2.37% | 8.33 nM -1.57% | 100 nM 0.62% | 833.33 nM -2.04% | 10000 nM 2.92%

CCC(=O)OCC(=O)[C@@]1(OC(=O)CC)[C@H](C)C[C@H]2[C@H]3[C@H]([C@@H](O)C[C@@]21C)[C@@]1(C)C=CC(=O)C=C1C[C@H]3Cl [alclometasone-dipropionate]
inactive: 1 nM 3% | 8.33 nM 0.48% | 100 nM 1.16% | 833.33 nM 1.07% | 10000 nM -2.92%

CCCCCC(C)N (stereo not given) [tuaminoheptane]
inactive: 1 nM 1.21% | 8.33 nM 1.95% | 100 nM 0.51% | 833.33 nM 3.02% | 10000 nM 1.11%

CO/N=C(\C(=O)N[C@@H]1C(=O)N2C(C(=O)O)=C(CSc3nc(C)c(CC(=O)O)s3)CS[C@H]12)c1csc(N)n1 [cefodizime]
inactive: 1 nM -6.45% | 8.33 nM -0.68% | 100 nM -2% | 833.33 nM -0.21% | 10000 nM -4.2%

CCCC[N+]1(C)[C@@H]2C[C@@H](OC(=O)[C@H](CO)c3ccccc3)C[C@H]1[C@@H]1O[C@@H]12 (stereo not given in full) [butylscopolamine-bromide]
inactive: 1 nM -2.47% | 8.33 nM -2.18% | 100 nM -2.19% | 833.33 nM 0.56% | 10000 nM -1.1%

Nc1ncnc2c1C(=O)N(c1ccc([C@H]3CC[C@H](CC(=O)O)CC3)cc1)CCO2
inactive: 1 nM 4.58% | 8.33 nM 2.44% | 100 nM -0.31% | 833.33 nM 5.58% | 10000 nM 4.43%

C[C@H](Nc1ncnc2nc[nH]c12)c1cc2cccc(Cl)c2c(=O)n1-c1ccccc1 [duvelisib]
inactive: 1 nM -1.06% | 8.33 nM -0.83% | 100 nM -1.82% | 833.33 nM 0.25% | 10000 nM -3.79%

CC1(C)CCC(C)(C)c2cc(C3(c4ccc(C(=O)O)cc4)OCCO3)ccc21
inactive: 1 nM -2.44% | 8.33 nM -2.21% | 100 nM 1% | 833.33 nM -0.7% | 10000 nM -1.37%

[I-].[K+] [potassium-iodide]
inactive: 1 nM -3.24% | 8.33 nM -3.7% | 100 nM -1.59% | 833.33 nM 0.38% | 10000 nM -1.54%

CC[C@H]1[C@@H]2C[C@H]3[C@@H]4N(C)c5ccccc5[C@]45C[C@@H]([C@@H]2[C@H]5O)N3[C@@H]1O [ajmaline]
inactive: 1 nM -1.1% | 8.33 nM -2.42% | 100 nM 0.36% | 833.33 nM 0.5% | 10000 nM -1.16%

CC(=O)OC/C=C(C)/C=C/C=C(C)/C=C/C1=C(C)CCCC1(C)C [retinyl-acetate]
inactive: 1 nM -1.78% | 8.33 nM 0.37% | 100 nM -0.15% | 833.33 nM 1.34% | 10000 nM 0.15%

CCn1cc(C(=O)O)c(=O)c2cc(F)c(N3CCNCC3)nc21 [enoxacin]
inactive: 1 nM 4.58% | 8.33 nM 2.38% | 100 nM 0.25% | 833.33 nM -2.16% | 10000 nM 0.56%

O=C(Nc1ccc(CN2CCOCC2)cc1)c1ccc(-c2cccc(Cl)c2)o1
inactive: 1 nM 0.42% | 8.33 nM -1.17% | 100 nM 0.17% | 833.33 nM 0.72% | 10000 nM -0.79%

CC(=O)[C@@]1(O)CC[C@H]2[C@@H]3C[C@H](C)C4=CC(=O)C=C[C@]4(C)[C@@]3(F)[C@@H](O)C[C@@]21C [fluorometholone]
inactive: 1 nM 0.01% | 8.33 nM 0.61% | 100 nM 0.19% | 833.33 nM -0.97% | 10000 nM 1.57%

C=C1/C(=C\C=C2/CCC[C@]3(C)[C@@H]([C@H](C)/C=C/[C@H](C)C(C)(C)O)CC[C@@H]23)C[C@@H](O)C[C@@H]1O [ercalcitriol]
inactive: 1 nM -1.77% | 8.33 nM 0.83% | 100 nM -0.6% | 833.33 nM 2.88% | 10000 nM 3.34%

c1ccc(Oc2nc(NC3CCCCC3)c3[nH]cnc3n2)cc1
inactive: 1 nM 0.79% | 8.33 nM -0.47% | 100 nM -1.37% | 833.33 nM -1.49% | 10000 nM -6.42%

CS(=O)(=O)Nc1ccc(Cc2noc(-c3ccc4[nH]cc(CCN)c4c3)n2)cc1
inactive: 1 nM -2.75% | 8.33 nM -0.95% | 100 nM -2.42% | 833.33 nM -1.18% | 10000 nM -1.18%

CCCCCCCCCCCCCCCC[N+](C)(C)Cc1ccccc1 [benzyldimethylhexadecylammonium]
inactive: 1 nM 2.1% | 8.33 nM 0.11% | 100 nM -1.57% | 833.33 nM -0.97% | 10000 nM -13.2%

CCC(N)C(O)c1ccc(O)c(O)c1 (stereo not given) [ethylnorepinephrine]
inactive: 1 nM -0.61% | 8.33 nM 0.7% | 100 nM 0.54% | 833.33 nM -1.28% | 10000 nM -0.69%

C[C@]12CC/C(=N\OCCN)C[C@@H]1C(=O)C[C@@H]1[C@@H]2CC[C@]2(C)C(=O)CC[C@@H]12 [istaroxime]
inactive: 1 nM 2.17% | 8.33 nM -1.67% | 100 nM 1.45% | 833.33 nM 3.86% | 10000 nM 6.93%

COc1ccc2cc3[n+](cc2c1OC)CCc1cc2c(cc1-3)OCO2 [berberine]
inactive: 1 nM -11.8% | 8.33 nM -10.1% | 100 nM -11% | 833.33 nM -3.86% | 10000 nM -3.62%

CC(Oc1c(Cl)cccc1Cl)C1=NCCN1 (stereo not given) [lofexidine]
inactive: 1 nM 3.3% | 8.33 nM 3.14% | 100 nM 5.17% | 833.33 nM 7.76% | 10000 nM 1.15%

O=C(O)c1cn(C2CC2)c2cc(N3CCNCC3)c(F)cc2c1=O [ciprofloxacin]
inactive: 1 nM -2.01% | 8.33 nM -1.59% | 100 nM 0.61% | 833.33 nM -0.98% | 10000 nM -2.99%

O=C(Nc1ccccc1)N[C@H]1C[C@H](C(=O)O)Nc2cc(Cl)cc(Cl)c21
inactive: 1 nM -0.64% | 8.33 nM -2.48% | 100 nM 0.61% | 833.33 nM -0.05% | 10000 nM 0.62%

NCCCC[C@H](N[C@@H](CCc1ccccc1)C(=O)O)C(=O)N1CCC[C@H]1C(=O)O [lisinopril]
inactive: 1 nM 0.42% | 8.33 nM 0.67% | 100 nM 0.78% | 833.33 nM 0.97% | 10000 nM 1.56%

CC(C)(N)c1cc(C(=O)N[C@@H]2CCc3ccc(Oc4ccnc5c4CCC(=O)N5)cc3C2)cc(C(F)(F)F)c1
inactive: 1 nM 0.3% | 8.33 nM 1.69% | 100 nM 1.9% | 833.33 nM -3.12% | 10000 nM -8.56%

CC(C)NC(=O)N1CC[C@H](NC2=Nc3cc(F)ccc3N(CC(F)F)c3ccc(Cl)cc32)C1
inactive: 1 nM 2.37% | 8.33 nM 0.15% | 100 nM 3.33% | 833.33 nM 8.12% | 10000 nM -0.57%
